Results filed as inconclusive are left out. The source made the active and inactive calls. Unless noted, calls follow the shape of the dose curve; as a rule, active = well fitted curve in the direction sought with a large enough effect in the repeat runs; inconclusive = weak or mixed curves; inactive = no such curve, though single readings can be large; an effect the other way counts as inactive or inconclusive.
Legend:
[1] = target: Nuclear receptor subfamily 1 group I member 3 (Homo sapiens) (UniProt Q14994); assay: qHTS assay to identify small molecule agonists of the constitutive androstane receptor (CAR) signaling pathway (AID 1224839); settings: HepG2 hCAR CYP2B6-luciferase, agonist mode, 24 h; series mostly up to 92.4 µM;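 also: HepG2 cells stably carrying human CAR and a CYP2B6 luciferase reporter; nearly all actives have a fitted effect of over 15% in size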
How it was run: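 HepG2-CYP2B6-hCAR cells, 2500/well, 4 h pre-incubation; compounds 15 conc.; PK11195 0.75 uM final; 24 h, 37 C/5% CO2; ONE-Glo luciferase read.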

[2] = qHTS assay to identify small molecule antagonists of the estrogen related receptor signaling pathway with the pleiotropic PPARgamma coactivator (PGC) from Tox21 10K library - cell viability counter screen (AID 1224840; active = well fitted cell-killing curve with a large enough effect in the repeat runs, not every such curve was filed as active; also: nearly all actives have a fitted effect of over 40% in size); settings: PGC/ERR reporter cells viability, CellTiter-Fluor, 17.5 h; series mostly up to 92.4 µM
How it was run: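 Multiplexed viability counter screen in the PGC/ERR cell line: cells treated with DMSO-dissolved compounds for 17.5 hours at 37 C, then viability measured as CellTiter-Fluor fluorescence.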

[3] = qHTS assay to identify small molecule agonists of the hypoxia (HIF-1) signaling pathway - cell viability counter screen (AID 1224844; calls by dose curve; also: nearly all actives have a fitted effect of over 50% in size); settings: HRE-bla ME-180 viability, CellTiter-Glo luminescence, 17 h; series mostly up to 76.8 µM
How it was run: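 Cytotoxicity was measured in parallel with the HRE-driven beta-lactamase readout: after 17 hrs of compound exposure at 37C, HRE-bla ME-180 cells received CellTiter-Glo and luminescence was recorded 30 min later.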

[4] = qHTS assay to identify small molecule agonists of H2AX (AID 1224845; active = well fitted activation curve with a large enough effect in the signal ratio in the repeat runs, not every such curve was filed as active; the % refers to the signal ratio); settings: CHO-K1 phospho-H2AX Ser139 HTRF, 3 h; series mostly up to 154 µM
How it was run: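 Wild-type CHO-K1 cells plated overnight, then exposed 3 hr at 37C to compounds at 15 concentrations (0.76% DMSO). Lysed, then HTRF anti-pH2AX(S139)-cryptate/anti-H2AX-d2 detection after 24 hr at room temperature; emissions 665 and 620 nm.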

[5] = qHTS assay to identify small molecule agonists of the hypoxia (HIF-1) signaling pathway (AID 1224846; active = well fitted activation curve with a large enough effect in the signal ratio in the repeat runs, not every such curve was filed as active; the % refers to the signal ratio); settings: HRE-bla ME-180 cells, beta-lactamase ratio, 17 h; series mostly up to 76.8 µM
How it was run: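 Compounds from the Tox21 10K library, dissolved in DMSO, are tested for induction of a hypoxia response element–controlled beta-lactamase reporter in ME-180 cells. Exposure lasts 17 hrs at 37C after a 5 hr settling period, followed by CCF4-AM FRET substrate.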

[6] = qHTS assay to identify small molecule agonists of H2AX - cell viability counter screen (AID 1224847; calls by dose curve; also: top concentration of the series differs between compounds; nearly all actives have a fitted effect of over 30% in size); settings: CHO-K1 viability, CellTiter-Glo luminescence, 3 h; series mostly up to 154 µM
How it was run: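 Cells plated first: CHO-K1, 1000 per well in 10% FBS medium, incubated overnight at 37C. Then 15-point compound titration added (final DMSO 0.76%) for 3 hr. Finally CellTiter-Glo added and luminescence read.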

[7] = qHTS RealTime-Glo MT Cell Viability Assay in HepG2 cells - 24 hour (AID 1224867); settings: RealTime-Glo luminescence; series mostly up to 76.8 µM; also: nearly all actives have a fitted effect of over 50% in size
How it was run: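 HepG2 cells (600/well) were dispensed with RealTime-Glo reagents, incubated 5 h at 37 °C, then treated with compounds in DMSO for up to 40 h. Nonlytic NanoLuc luminescence reflecting viable cells was read at each stated time point.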

[8] = qHTS RealTime-Glo MT Cell Viability Assay in HEK293 cells - 32 hour (AID 1224868); settings: RealTime-Glo luminescence; series mostly up to 76.8 µM; also: top concentration of the series differs between compounds; nearly all actives have a fitted effect of over 50% in size
How it was run: (§1)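 HEK293 cells seeded with NanoLuc/prosubstrate reagent, rested 5 h at 37 C, then dosed and kept at 37 C up to 40 h. Nonlytic real-time luminescence from viable cells read at 0, 8, 16, 24, 32 and 40 h.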

[9] = A CellTox Green Cytotoxicity Assay to monitor cytotoxicity in HEK293 cells - 0 hour (AID 1224869); settings: CellTox Green fluorescence; series mostly up to 76.8 µM; also: nearly all actives have a fitted effect of over 50% in size
How it was run: (§2)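 Cells (HEK293, 600/well) and dye reagent are dispensed together. After 5 h at 37 C, 23 nL compound is pinned in. Plates stay at 37 C for 40 h with fluorescence read at 0h, 8h, 16h, 24h, 32h and 40h.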

[10] = qHTS RealTime-Glo MT Cell Viability Assay in HepG2 cells - 40 hour (AID 1224870); settings: RealTime-Glo luminescence; series mostly up to 76.8 µM; also: nearly all actives have a fitted effect of over 50% in size
How it was run: (§3)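 HepG2 cells mixed with RealTime-Glo MT reagents (NanoLuc plus cell-permeant prosubstrate) were seeded at 600 cells/well, incubated 5 h at 37 C/5% CO2, then pinned with compounds in DMSO; nonlytic luminescence tracked viability during 40 h treatment.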

[11] = A CellTox Green Cytotoxicity Assay to monitor cytotoxicity in HEK293 cells - 40 hour (AID 1224871); settings: CellTox Green fluorescence; series mostly up to 76.8 µM; also: nearly all actives have a fitted effect of over 45% in size
How it was run: as §2

[12] = qHTS RealTime-Glo MT Cell Viability Assay in HEK293 cells - 16 hour (AID 1224872); settings: RealTime-Glo luminescence; series mostly up to 76.8 µM
How it was run: as §1

[13] = qHTS RealTime-Glo MT Cell Viability Assay in HepG2 cells - 8 hour (AID 1224873); settings: RealTime-Glo luminescence; series mostly up to 76.8 µM; also: nearly all actives have a fitted effect of over 55% in size
How it was run: as §3

[14] = qHTS RealTime-Glo MT Cell Viability Assay in HEK293 cells - 40 hour (AID 1224874); settings: RealTime-Glo luminescence; max response: stronger effect = lower value; also: nearly all actives have a fitted effect of over 50% in size
How it was run: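 Real-time viability in HEK293: signal arises when living cells convert a prosubstrate for NanoLuc in the medium, so luminescence tracks viable cell number. Compound (23 nL, DMSO) added 5 h post-seeding; kinetic reads at 0–40 h, 37 C.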

[15] = A CellTox Green Cytotoxicity Assay to monitor cytotoxicity in HEK293 cells - 24 hour (AID 1224875); settings: CellTox Green fluorescence; series mostly up to 76.8 µM; also: nearly all actives have a fitted effect of over 45% in size
How it was run: as §2

[16] = qHTS assay to identify small molecule agonists of the estrogen related receptor signaling pathway with the pleiotropic PPARgamma coactivator (PGC) from Tox21 10K library (AID 1224842); settings: PGC/ERR reporter cell line, luciferase ONE-Glo, 18 h; series mostly up to 92.4 µM; also: nearly all actives have a fitted effect of over 15% in size
How it was run: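 PGC/ERR reporter cells (NTP line) were seeded 2,000 per well, rested 6 h at 37 C/5% CO2, then pin-dosed with compounds in DMSO for 18 h at 37 C; luciferase read by One-Glo luminescence after 30 min at room temperature.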

[17] = target: Thyrotropin receptor (Homo sapiens) (UniProt P16473); assay: qHTS assay to identify small molecule agonists of the thyroid stimulating hormone receptor (TSHR) signaling pathway (AID 1224843; calls by dose curve; also: nearly all actives have a fitted effect of over 45% in size); settings: TSHR-HEK293 cells, cAMP HTRF, agonist mode, 30 min; series mostly up to 92.4 µM
How it was run: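 Compounds are titrated over 15 concentrations, in triplicate, onto TSHR-HEK293 cells seeded at 800/well. Plates sit 30 min at room temperature before cAMP-d2 and anti-cAMP cryptate are added; signal is read after a further hour.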

[18] = qHTS assay to identify small molecule antagonists of the estrogen related receptor (ERR) signaling pathway from Tox21 library (AID 1224848); settings: ERR reporter cell line, luciferase antagonist mode, 18 h; series mostly up to 92.4 µM; also: nearly all actives have a fitted effect of over 50% in size
How it was run: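 First, 2,000 ERR cells per well were plated and held 6 h at 37 C/5% CO2. Next, compounds in DMSO were pinned in and left 18 h at 37 C. Finally, ONE-Glo was added and luminescence read after 30 min at room temperature.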

[19] = qHTS assay to identify small molecule agonists of the estrogen related receptor (ERR) signaling pathway from Tox21 library (AID 1224849; calls by dose curve; also: nearly all actives have a fitted effect of over 15% in size); settings: ERR reporter cell line, ONE-Glo luciferase, 18 h; series mostly up to 92.4 µM
How it was run: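 Cells carrying the ERR reporter were plated and allowed to settle for 6 h, exposed to library compounds for 18 h at 37 C, then lysed with ONE-Glo and luminescence measured.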

[20] = qHTS assay to identify small molecule antagonists of the estrogen related receptor signaling pathway with the pleiotropic PPARgamma coactivator (PGC) from Tox21 10K library (AID 1224841; call rule not given here); settings: PGC/ERR reporter cell line, ONE-Glo luciferase, 18 h; series mostly up to 92.4 µM
How it was run: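 Steps: plate 2,000 PGC/ERR cells per well; incubate 6 h at 37 C with 5% CO2; transfer compounds from DMSO stocks by pin tool; incubate 18 h at 37 C; add One-Glo; measure luminescence 30 min later.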
% is scaled to controls: 0 for no effect and ±100 for the full control effect.

Chain of Thyrotropin receptor (Homo sapiens) (P16473 whole entry, looked up): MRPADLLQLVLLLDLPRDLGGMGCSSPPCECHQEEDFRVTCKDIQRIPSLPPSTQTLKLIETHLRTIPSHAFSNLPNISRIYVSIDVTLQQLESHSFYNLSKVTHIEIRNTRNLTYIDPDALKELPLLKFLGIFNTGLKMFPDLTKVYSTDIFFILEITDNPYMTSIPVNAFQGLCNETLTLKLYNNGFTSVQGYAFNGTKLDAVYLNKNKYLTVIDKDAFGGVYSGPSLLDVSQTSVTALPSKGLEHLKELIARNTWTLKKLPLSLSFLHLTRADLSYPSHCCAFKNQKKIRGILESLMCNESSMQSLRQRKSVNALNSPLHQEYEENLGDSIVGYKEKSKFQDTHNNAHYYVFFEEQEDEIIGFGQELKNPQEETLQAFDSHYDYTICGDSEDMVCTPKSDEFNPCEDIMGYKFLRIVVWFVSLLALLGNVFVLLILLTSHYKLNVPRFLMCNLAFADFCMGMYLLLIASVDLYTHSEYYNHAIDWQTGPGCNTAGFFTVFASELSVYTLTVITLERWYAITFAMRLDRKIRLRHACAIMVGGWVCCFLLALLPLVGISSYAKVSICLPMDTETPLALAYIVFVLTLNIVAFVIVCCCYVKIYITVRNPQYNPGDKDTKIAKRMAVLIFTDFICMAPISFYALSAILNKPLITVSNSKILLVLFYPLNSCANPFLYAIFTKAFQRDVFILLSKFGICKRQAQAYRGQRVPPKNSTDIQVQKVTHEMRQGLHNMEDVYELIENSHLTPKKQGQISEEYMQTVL
Chain of Nuclear receptor subfamily 1 group I member 3 (Homo sapiens) (Q14994 whole entry, looked up): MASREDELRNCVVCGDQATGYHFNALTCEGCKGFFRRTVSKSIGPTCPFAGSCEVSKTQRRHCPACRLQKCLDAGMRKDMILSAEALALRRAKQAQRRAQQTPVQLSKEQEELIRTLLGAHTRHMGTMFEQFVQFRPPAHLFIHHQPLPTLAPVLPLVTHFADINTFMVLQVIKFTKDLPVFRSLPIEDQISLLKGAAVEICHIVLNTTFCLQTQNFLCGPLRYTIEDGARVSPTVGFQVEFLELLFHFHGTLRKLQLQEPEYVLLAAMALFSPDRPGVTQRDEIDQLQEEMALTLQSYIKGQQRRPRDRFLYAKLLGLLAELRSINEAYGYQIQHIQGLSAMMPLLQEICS

CC(=O)OCC(=O)[C@@]1(O)[C@H](OC(C)=O)C[C@H]2[C@@H]3CCC4=CC(=O)C=C[C@]4(C)[C@@]3(F)[C@@H](O)C[C@@]21C
inactive: Potency [1] | outcome [2] | outcome [3] | outcome [4] | outcome [5] | Potency [6] | outcome [7] | Potency [8] | Potency [9] | outcome [10] | Potency [11] | Potency [12] | outcome [13] | max response [14] 3.94% | Potency [15]

Cc1ccccc1C(=O)N1CC/C(=N\OS(=O)(=O)O)c2ccc(Cl)cc21
inactive: Potency [1] | outcome [2] | outcome [16] | outcome [17] | outcome [3] | Potency [6] | Potency [18] | outcome [19] | outcome [7] | Potency [8] | Potency [9] | outcome [10] | Potency [11] | Potency [12] | outcome [13] | max response [14] -2.43% | Potency [15]

Cc1ccc2c(c1)c1c3n2CCNC3CCC1 (configuration not stated)
inactive: Potency [1] | outcome [2] | outcome [17] | outcome [3] | outcome [4] | Potency [6] | outcome [7] | Potency [8] | Potency [9] | Potency [11] | Potency [12] | outcome [13] | max response [14] 0.813% | Potency [15]

NS(=O)(=O)c1cc2c(cc1Cl)NC(C(Cl)Cl)NS2(=O)=O (configuration not stated)
inactive: Potency [1] | outcome [2] | outcome [17] | outcome [3] | outcome [4] | Potency [6] | outcome [7] | Potency [8] | Potency [9] | outcome [10] | Potency [11] | Potency [12] | outcome [13] | max response [14] 2.25% | Potency [15]

CC(=O)OC(C)c1ccccc1 (configuration not stated)
inactive: Potency [1] | outcome [2] | outcome [3] | outcome [4] | outcome [5] | Potency [6] | outcome [7] | Potency [8] | Potency [9] | outcome [10] | Potency [11] | Potency [12] | outcome [13] | max response [14] 0.769% | Potency [15]

CC(C)(C)c1ccc(C=O)cc1
inactive: Potency [1] | outcome [2] | outcome [17] | outcome [3] | outcome [4] | outcome [5] | Potency [6] | outcome [7] | Potency [8] | Potency [9] | outcome [10] | Potency [12] | outcome [13] | max response [14] 0.97% | Potency [15]

CCCCC(CC)CNC(=O)CC(C)OC(=O)CCC(=O)O (configuration not stated)
inactive: Potency [1] | outcome [2] | Potency [20] | outcome [17] | outcome [3] | outcome [4] | outcome [5] | Potency [6] | Potency [18] | outcome [7] | Potency [8] | Potency [9] | outcome [10] | Potency [11] | Potency [12] | outcome [13] | max response [14] 3.69% | Potency [15]

CCC(=O)c1ccc(O)cc1
inactive: Potency [1] | outcome [3] | outcome [4] | Potency [6] | outcome [7] | Potency [8] | Potency [9] | outcome [10] | Potency [11] | Potency [12] | outcome [13] | max response [14] -7.06% | Potency [15]

— PubChem BioAssay (Tox21)
